# According to PubChem BioAssay AID504333 (National Center for Advancing Translational Sciences (NCATS), 2011):
# Out of some 360,000 compounds screened, about 16,000 (4.4%) were called active. Roughly 9% stayed inconclusive and do not appear here. The full list was thinned out, with actives kept by preference. A number with no mark means an inactive call. The call rests on the fitted dose curve; in most records, active means well fitted inhibition curve with a large enough effect; inconclusive means small, poorly fitted or top-dose-only effect; inactive means no such curve, though single readings can be large or run the other way.
# Target: Bromodomain adjacent to zinc finger domain protein 2B (Homo sapiens) (UniProt Q9UIF8)
# Sequence (Q9UIF8 whole entry, looked up, the tested form may be a part): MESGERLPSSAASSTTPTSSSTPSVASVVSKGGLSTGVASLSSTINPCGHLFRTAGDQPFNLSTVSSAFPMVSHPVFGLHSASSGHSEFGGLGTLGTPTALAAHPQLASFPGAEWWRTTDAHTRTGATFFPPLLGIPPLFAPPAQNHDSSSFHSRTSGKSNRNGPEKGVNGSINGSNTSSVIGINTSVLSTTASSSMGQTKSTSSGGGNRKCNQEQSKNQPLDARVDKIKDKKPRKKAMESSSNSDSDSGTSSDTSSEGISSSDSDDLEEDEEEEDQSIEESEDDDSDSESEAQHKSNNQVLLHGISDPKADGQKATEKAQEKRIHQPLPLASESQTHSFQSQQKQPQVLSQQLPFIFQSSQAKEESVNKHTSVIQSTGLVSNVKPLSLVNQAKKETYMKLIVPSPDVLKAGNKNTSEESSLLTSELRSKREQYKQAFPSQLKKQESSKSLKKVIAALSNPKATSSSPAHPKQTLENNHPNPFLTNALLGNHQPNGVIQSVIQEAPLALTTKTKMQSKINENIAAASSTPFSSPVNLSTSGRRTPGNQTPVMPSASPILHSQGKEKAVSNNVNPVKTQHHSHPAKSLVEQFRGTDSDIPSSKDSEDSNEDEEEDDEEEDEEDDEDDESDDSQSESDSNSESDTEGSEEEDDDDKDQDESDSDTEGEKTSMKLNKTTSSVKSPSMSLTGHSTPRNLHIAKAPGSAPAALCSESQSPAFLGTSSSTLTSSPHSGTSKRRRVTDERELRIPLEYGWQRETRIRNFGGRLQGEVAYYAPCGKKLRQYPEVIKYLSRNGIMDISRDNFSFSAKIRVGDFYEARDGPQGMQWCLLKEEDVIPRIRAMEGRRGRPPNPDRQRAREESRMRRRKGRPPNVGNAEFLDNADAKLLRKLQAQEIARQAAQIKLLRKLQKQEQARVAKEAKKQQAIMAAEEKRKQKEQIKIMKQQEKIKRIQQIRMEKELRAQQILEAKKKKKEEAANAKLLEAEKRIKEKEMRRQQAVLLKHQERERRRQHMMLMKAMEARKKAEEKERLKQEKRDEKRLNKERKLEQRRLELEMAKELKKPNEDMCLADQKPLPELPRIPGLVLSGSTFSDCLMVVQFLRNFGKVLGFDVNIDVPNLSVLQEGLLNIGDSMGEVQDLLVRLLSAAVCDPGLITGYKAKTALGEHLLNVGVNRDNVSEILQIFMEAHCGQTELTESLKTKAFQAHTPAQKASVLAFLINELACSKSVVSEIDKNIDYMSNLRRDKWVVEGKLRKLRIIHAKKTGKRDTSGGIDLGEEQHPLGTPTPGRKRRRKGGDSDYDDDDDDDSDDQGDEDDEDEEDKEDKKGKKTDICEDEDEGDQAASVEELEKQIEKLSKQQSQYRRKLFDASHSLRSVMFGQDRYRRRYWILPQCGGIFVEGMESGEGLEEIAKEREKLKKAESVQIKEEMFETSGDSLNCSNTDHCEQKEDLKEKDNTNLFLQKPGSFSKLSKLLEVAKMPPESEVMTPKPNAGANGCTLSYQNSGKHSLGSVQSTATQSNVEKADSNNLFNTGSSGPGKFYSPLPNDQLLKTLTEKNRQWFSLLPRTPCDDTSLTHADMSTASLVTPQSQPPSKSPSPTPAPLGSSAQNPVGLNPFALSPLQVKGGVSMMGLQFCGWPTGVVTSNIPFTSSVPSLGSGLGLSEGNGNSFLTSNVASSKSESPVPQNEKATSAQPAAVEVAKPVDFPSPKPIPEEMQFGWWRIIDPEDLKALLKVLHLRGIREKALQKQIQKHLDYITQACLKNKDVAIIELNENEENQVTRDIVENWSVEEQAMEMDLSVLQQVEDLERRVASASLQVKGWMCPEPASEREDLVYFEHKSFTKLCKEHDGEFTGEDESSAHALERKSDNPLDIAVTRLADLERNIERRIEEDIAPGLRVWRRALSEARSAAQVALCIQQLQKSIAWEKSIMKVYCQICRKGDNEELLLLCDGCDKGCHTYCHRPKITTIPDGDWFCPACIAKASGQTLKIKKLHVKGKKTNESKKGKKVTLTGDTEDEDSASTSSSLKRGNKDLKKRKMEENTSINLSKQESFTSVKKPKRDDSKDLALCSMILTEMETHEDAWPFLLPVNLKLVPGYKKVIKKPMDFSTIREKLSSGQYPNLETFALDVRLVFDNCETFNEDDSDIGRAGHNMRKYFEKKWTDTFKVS
# Test: qHTS Assay for Inhibitors of BAZ2B; further: nearly all actives have a fitted effect of over 60% in size
# Conditions: AlphaScreen BAZ2B-H3K14Ac peptide displacement; series mostly up to 114 µM; activity change, negative = inhibition: at the top concentration
# Source text: BAZ2B (bromodomain adjacent to zinc finger domain, 2B) belongs to a family of ubiquitously expressed bromodomain containing proteins, which biological function has not yet been elucidated. […] The interaction of BAZ2B with ISWI mediated by the BAZ1 motif has recently been described. […] The protocol is based on the AlphaScreen (PerkinElmer) displacement assay developed by NCGC [5], but uses the peptide ligand Biot-H3K14Ac, a high affinity binding partner for BAZ2B, in an AlphaScreen format. Although AlphaScreen has significant advantages with its utility in a variety of epigenetic target assays, the primary screening data provided in this deposition should be used with caution due to the prevalence of screening artifacts. The top compound concentration tested was 110uM in this assay, which increases number of actives and potential artifacts. An AlphaScreen counterscreen is highly recommended to be run against any putative actives to eliminate non-specific artifacts. Alternatively, one can use other AlphaScreen assays in PubChem to filter out promiscuous hits. Eberharter, A. et al. ACF1 improves the effectiveness of nucleosome mobilization by ISWI through PHD-histone contacts. The EMBO journal 23, 4029-4039. 2004. PMID: 15457208 [2] Jones, M.H. et al. A novel family of bromodomain genes. Genomics 63, 40-45. 2000. PMID: 10662543 [3] Yasgar, et al. Compound Management for Quantitative High-Throughput Screening. JALA. 2008 Apr;13(2):79-89. PMID: 18496600 [4] Inglese, et al. Quantitative high-throughput screening: a titration-based approach that efficiently identifies biological activities in large chemical libraries. Proc Natl Acad Sci. 1;103(31):11473-8. 2006. PMID: 16864780 [5] Quinn et al. A chemiluminescence-based method for identification of histone lysine methyltransferase inhibitors. Mol Biosyst 6(5): 782-8. 2010. PMID: 20567762 [6] Baell,Holloway. New substructure filters for removal of pan assay interference compounds (PAINS) from screening libraries and for their exclusion in bioassays. J Med Chem. 53(7):2719-40. 2010. PMID: 20131845 NIH Molecular Libraries Probe Production Network [MLPCN] NIH Chemical Genomics Center [NCGC] Structural Genomics Consortium (SGC) NIH Grant: 5U54 MH084681-02
# To each well of a 1,536w plate, 2ul of BAZ2B protein (final 50nM) and 1ul biotinylated histone peptide acetylated at Lys14 [b-H3(5-23)K14Ac] (final 50nM) were added in 1x PBS buffer, pH 7.4, containing 0.01% Tween-20, using a nanoliter dispenser. Formation of a protein-peptide complex proceeded at room temperature for 30 min. A Kalypsys pin-tool was employed to transfer 23 nL of library compound solution in DMSO to each well. Following a 30 min incubation of the protein-peptide complex with compounds at room temperature, a mixture of 40 ug/mL each streptavidin-coated donor and nickel chelate acceptor AlphaScreen beads (final 10 ug/mL) were added in a 1ul dispense for a final volume of 4ul. A brief centrifugation followed (1000rpm, 1 min) and were then incubated protected from the light for 20 min at room temperature. Plates were read on an EnVision multilabel plate reader using the 1,536 plate HTS AlphaScreen aperture (excitation time 80 ms, measurement time 240 ms).
# On the % scale 0 is the no-effect control and ±100 the full control effect; potency means the concentration at half of the fitted maximal effect.
SMILES,Potency,"activity change, negative = inhibition"
O=C(O)c1ccc(-n2cccc2)cc1O,56.2 µM (active),
CCOc1ccc(N2CC(C)Cn3c2nc2c3c(=O)n(Cc3c(F)cccc3Cl)c(=O)n2C)cc1 (configuration not stated),,-1.59%
O=S(=O)(N/N=C\c1cccn1-c1ccccc1)c1ccc2ccccc2c1,35.5 µM (active),
C#CCOCCOCCOCCNc1nc(N2CCN(C(=O)[C@H](CCCCN)n3cc([C@@H](N)C(C)CC)nn3)CC2)nc(N2CCN(C(=O)[C@H](Cc3ccc(O)cc3)n3cc([C@@H](N)C(C)CC)nn3)CC2)n1 (some centres not stated),44.7 µM (active),
COc1ccccc1C(c1nnnn1CC1CCCO1)N1CCN(c2ccccc2)CC1 (configuration not stated),56.2 µM (active),
COc1ccc(CNC(=O)CCc2c(C)nn(-c3ccc(N4CCCC4)nn3)c2C)cc1,79.4 µM (active),
Cc1ccc(S(=O)(=O)c2cn(Cc3ccccc3)c3cc(N4CCCC4)c(F)cc3c2=O)c(C)c1,,4.01%
CC(C)CNC(=O)C(=O)Nc1ccc(N(C)C)cc1,,2.15%
COC(=O)c1ccc(Cn2c(SCC(=O)N(C)c3ccccc3)nc3ccccc32)cc1,,-17.4%
COCCNC(=O)c1ccc2c(c1)N(Cc1cccc(Cl)c1)C(=O)c1ccccc1S2(=O)=O,,6.11%
O=C(NNC(=O)c1cc2c(s1)CCCC2)c1ccccc1,,0.303%
Cc1ccc(CCCOC(=O)C[N+]2(C)CCCC2)cc1,50.1 µM (active),
COc1cc(-n2c(C)nc3cc(C(=O)NCc4ccco4)ccc32)cc(OC)c1OC,56.2 µM (active),
COc1ccccc1C(=O)OCc1cc(=O)n2nc(-c3cccs3)sc2n1,,-31.5%
COc1ccccc1CNCc1cccs1,,2.33%
CCOC(=O)c1ccc(NC2=CC(c3ccc(OCC)cc3)N(c3ccc(C(=O)OCC)cc3)C2=O)cc1 (configuration not stated),,-14.4%
Cc1cc(Nc2ccc(C(=O)N3CCCCC3)cc2)c2cccc(C)c2n1,,0.772%
CCN(C(=O)Cn1cc(S(=O)(=O)N2CCN(c3ccccc3F)CC2)c2ccccc2c1=O)c1ccc(C)c(C)c1,,-12.9%
CCn1ccnc1CN1CCCC(C(=O)c2ccc3c4c(cccc24)CC3)C1 (configuration not stated),50.1 µM (active),
Cc1ccc(C)c(Cn2c(=O)n(CCC(=O)NCc3ccc4c(c3)OCO4)c(=O)c3sccc32)c1,,1.86%
COC(=O)C(NC(C)=O)(Nc1nc2c(s1)CCCC2)C(F)(F)F (configuration not stated),56.2 µM (active),
COc1ccc2c(c1OC)C(=O)N(c1ccc(O)cc1)C2,,-18.2%
CN(CC#CCC(c1ccccc1)c1ccccc1)C(C)(C)C,,-34.8%
Cn1ccc2cc(S(=O)(=O)N3CCCC(C(=O)NCc4ccccc4F)C3)ccc21 (configuration not stated),,-3.06%
Cc1ccccc1Nc1nc(-c2cccnc2)cs1,39.8 µM (active),
Cc1ccc(NC(=O)c2cc3cc(C)ccc3n2C)cc1,,-7.6%

SMILES,Potency,"activity change, negative = inhibition"
C[C@H](NC(=O)c1ccccc1)C(=O)OCC(=O)c1c[nH]c2ccccc12,,3.43%
CCN(CC)CCOc1ccc2c(c1)C(=NNC(=O)c1ccccn1)c1cc(OCCN(CC)CC)ccc1-2,20 µM (active),
c1ccc(CN2CCC(N=C3NN=C(c4ccc5c(c4)OCCO5)CS3)CC2)cc1,39.8 µM (active),
O=[N+]([O-])c1ccccc1S(=O)(=O)Nc1cccc2cccnc12,25.1 µM (active),
N#Cc1nc(COc2ccc(-c3ccccc3)cc2)oc1NCc1cccnc1,11.2 µM (active),
CCOC(=O)c1c(C)[nH]c(C)c1S(=O)(=O)NCC(=O)NCc1cccc(C)c1,,-11.8%
Cc1c(C(=O)NCc2ccccc2Br)oc2ccc3c(c12)C(=O)CC(C)(C)O3,,-5.06%
CCC(CC)C(=O)N1CCN(c2cccc(C)c2C)CC1,,-21.9%
Cc1ccc(Cl)cc1NC(=O)CCC(=O)N1CC(C)Sc2ccccc21 (configuration not stated),,-4.18%
CCOc1ccc(OCC)c(NS(=O)(=O)c2ccc3[nH]c(=O)ccc3c2)c1,,-10.5%
COc1ccccc1-n1c(-c2ccc(C)cc2)cn2c3c(=O)n(C)c(=O)n(C)c3nc12,,-25.8%
COc1ccc(-c2noc(CCC(=O)N(C)c3ccccc3C)n2)cc1,,6.51%
CCc1nnc(NS(=O)(=O)c2ccc(NS(=O)(=O)c3ccccc3)cc2)s1,,-30.5%
COc1ccccc1NC(=O)CN(c1ccccc1OC)S(=O)(=O)c1ccccc1,,-1.7%
CCOc1ccccc1CNCc1c(C(=O)O)c(C)n(Cc2ccc(C)cc2)c1C,,-15.7%
O=C(/C=C/c1ccccc1)Nc1cc(-c2nc3cc(Cl)ccc3o2)ccc1Cl,,-6.45%
O=C(CCc1nc(CN2CCN(S(=O)(=O)c3ccc(Br)cc3)CC2)no1)N1CCCCC1,,-19.9%
COc1cc([N+](=O)[O-])ccc1NC(=S)N1CCN(c2ccccn2)CC1,,-30%
Cc1ccc(Cl)cc1NC(=O)/C(C#N)=C\c1cn(Cc2ccc(F)cc2)c2ccccc12,,-0.433%
Cc1ccc(OCCCC(=O)Nc2ccc(S(=O)(=O)Nc3cc(C)nc(C)n3)cc2)cc1,,-34.4%
O=C(CCS(=O)(=O)c1ccc(Br)cc1)NCCc1ccc(Cl)cc1,50.1 µM (active),
O=C(Nc1ccc2nc(SCC(=O)N3CCCc4ccccc43)sc2c1)c1ccc(F)cc1,,-4.11%
CC(O)c1ccc(OCCN(C)c2ccccn2)cc1 (configuration not stated),,0.0135%
CCCOc1ccc2c3c(c(=O)oc2c1OCCC)CCC3,,21.5%
CCN(CC)c1ccc(NC(=O)CN2C(=O)c3cccnc3Oc3ccc(Cl)cc32)c(C)c1,,2.11%
Cc1nn(-c2ccccc2)c(-n2cccc2)c1C(=O)O,,3.55%

SMILES,Potency,"activity change, negative = inhibition"
CCOc1ccc(/C=C2\SC(=S)N(NC(=O)c3ccncc3)C2=O)cc1OC,,-34.1%
COc1ccc(CCNc2ncnc3onc(-c4ccc(Cl)cc4)c23)c(OC)c1,,12.3% [at 57.1 µM]
O=C(CCc1ccccc1)NNc1ccc(F)cc1,,-4.02%
COc1ccccc1CNc1ccc(-c2nc(-c3ccccc3C)no2)cc1[N+](=O)[O-],,-15%
COc1ccc(C)cc1NC(=O)COCc1cc(-c2cccs2)on1,,33.5%
Cn1c(COc2ccccc2C(C)(C)C)nc2ccccc21,,-4.66%
COc1cc(NC(=O)CCn2nc(C)cc2C)cc(OC)c1OC,,-14.8%
CCn1cc(C(=O)OCC(=O)Nc2cc(C)cc(C)c2)c(=O)c2ccc(C)nc21,,3.94%
C=C(C)CNC(=S)N/N=C/c1ccccc1OCC(=O)O,,-35.9%
COc1ccc(S(=O)(=O)NCC(c2ccc(N(C)C)cc2)N2CCc3ccccc32)cc1OC (configuration not stated),11.2 µM (active),
COc1cccc(CNCCSc2nnnn2C)c1OCc1ccccc1Cl,,-22%
COc1ccc(C(=O)N2CCC(c3nc4ccccc4o3)CC2)cc1,,-8.77%
Cc1ccc(NC(=O)NC(C)c2c(-n3cccc3)sc(C)c2C)c(C)c1 (configuration not stated),,2.45%
COc1ccccc1Nc1nc(N)nc(CN(C)C2CCCCC2)n1,10 µM (active),
Cc1c(OC(C)C(=O)N[C@@H](Cc2ccccc2)C(=O)O)ccc2c3c(c(=O)oc12)CCCC3 (some centres not stated),,4.24%
Clc1cccc(-n2ncc3c(NCCc4ccccc4)ncnc32)c1,,42.4%
COc1cc(OC)cc(C(=O)Nc2ccc3nc(Nc4cccc(C(F)(F)F)c4)cc(C)c3c2)c1,,-4.94%
c1ccc(-c2ccc(OCCN3CCOCC3)cc2)cc1,,-25.3%
CCOc1ccc(Nc2nc3c(S(=O)(=O)c4cccc(Cl)c4)nnn3c3ccsc23)cc1,,-13%
CCOC(=O)C1CCCN(C(=O)c2ccc3c(c2)sc2nc(-c4ccc(CC)cc4)cn23)C1 (configuration not stated),,1.94%
CCOc1ccc(NC(=O)c2ncoc2-c2ccco2)cc1,,-33.1%
COc1ccc(-c2nc3ccc(C(=O)NCc4ccc(C)cc4)cc3nc2-c2ccc(OC)cc2)cc1,,23.8%
N#Cc1nc(-c2ccc(OCc3ccccc3)cc2)oc1NCCCN1CCOCC1,50.1 µM (active),
Cc1noc2ncnc(NCc3ccccc3Cl)c12,,15% [at 57.1 µM]
CCc1nnc(NC(=O)c2nc3nccc(C)n3n2)s1,70.8 µM (active),
Cc1cc(C)c2oc(-c3cccc(NC(=O)c4cccc(F)c4)c3C)nc2c1,,-5.05%

SMILES,Potency,"activity change, negative = inhibition"
O=C(N/N=C/c1ccc(Br)o1)c1cncc(Br)c1,,-25.5%
Cc1ccccc1NC(=O)CN1C(=O)N/C(=C\c2cccn2-c2cccc(C(=O)O)c2)C1=O,20 µM (active),
COc1cc(OC)cc(C(=O)NCCSCc2ccco2)c1,,1.54%
COC(=O)c1ccc(-c2c(-c3ccccc3)ncc3cc(OC)c(OC)cc23)cc1,56.2 µM (active),
CCCCS(=O)(=O)c1oc(-c2cccs2)nc1S(=O)(=O)c1ccccc1,,-1.72%
CSc1ncc(C(=O)NCc2ccccc2Cl)c(C(F)(F)F)n1,,12.8%
O=Cc1c(N2CCN(c3cccc(Cl)c3)CC2)nc2ccccn2c1=O,,-33.1%
CNCC(O)CN1CCN(c2ccccc2OC)CC1 (configuration not stated),,-26%
COc1cc(NC(=O)c2cc3ccc4cccnc4c3[nH]2)cc(OC)c1OC,,3.36% [at 57.1 µM]
Cc1cccc(C(=O)Nc2ccc(S(=O)(=O)N3CCCCC3c3cccnc3)cc2)c1 (configuration not stated),,-12.5%
Cc1ccc(C(=O)COC(=O)C(Cc2c[nH]c3ccccc23)NC(=O)c2ccc(Br)cc2)cc1 (configuration not stated),,-3.33%
CCc1cccc(-n2nnc(-c3nsc(NC(=O)c4ccc(C)cc4)n3)c2C)c1,,1.17%
Cc1c(CC(=O)N2CCN(C(=O)C3COc4ccccc4O3)CC2)c(=O)oc2c(O)c(O)ccc12 (configuration not stated),7.94 µM (active),
O=c1n(Cc2cccc(C(F)(F)F)c2)c2ccccc2c2nc(-c3ccccc3)nn12,,-0.6%
O=C(CCc1ccccc1)NCc1ccc2c(c1)CCN2C(=O)c1ccccc1,,0.443%
CN(C(=O)c1ccc2c(c1)N(Cc1cccc(Cl)c1)C(=O)c1ccccc1S2=O)C1CCCCC1 (configuration not stated),,-10.9%
CCc1ccc(CNC(=O)C2CCN(c3nn4cc(-c5ccc(F)cc5)nc4s3)CC2)cc1,,2.3%
Cc1cc2nc(-c3ccc(NC(=O)c4cccnc4)cc3)oc2cc1C,,11.6%
CCOc1ccccc1N(CC)C(=O)Nc1cn(C)c(=O)c2ccccc12,,6.05%
Cc1ccc(-c2cc(C(=O)Nc3nn[nH]n3)c3ccccc3n2)c(C)c1,,7.22%
Cc1cc(O)c(C(c2ccccc2)N2CCN(c3ccccc3F)CC2)c(=O)n1Cc1ccco1 (configuration not stated),,-38.4%
O=[N+]([O-])c1ccc(Oc2ccc(F)cc2Br)c2ccncc12,31.6 µM (active),
CCc1nnc(SCc2c(F)cccc2Cl)c2cc3sccc3n12,,-6.2%
Cn1c2ccccc2c(=O)c2c(=O)n(Cc3ccco3)c(COc3ccccc3)nc21,56.2 µM (active),
